Unmarked numbers belong to inactive results. Results filed as inconclusive are left out. Where a call stands in place of a potency, no number is given. Active and inactive are the calls of the source. Calls follow the shape of the dose curve; as a rule, active = well fitted curve in the direction sought with a large enough effect in the repeat runs; inconclusive = weak or mixed curves; inactive = no such curve, though single readings can be large; an effect the other way counts as inactive or inconclusive.
Columns and labels:
[1] = qHTS RealTime-Glo MT Cell Viability Assay in HEK293 cells - 0 hour (AID 1224880); also: nearly all actives have a fitted effect of over 45% in size; also: potency is read from the fitted curve at half-maximal effect
Outline: (§1)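 Tox21 screen in HEK293 using RealTime-Glo MT chemistry, with cells and reagent co-dispensed. Luminescence proportional to viable cell number was captured at intervals during 40 h compound exposure at 37 C.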

[2] = A CellTox Green Cytotoxicity Assay to monitor cytotoxicity in HEK293 cells - 32 hour (AID 1224881); also: nearly all actives have a fitted effect of over 40% in size; also: potency is read from the fitted curve at half-maximal effect
Outline: (§2)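 Seeding of HEK293 cells together with cytotoxicity dye preceded a 5 h incubation at 37 C/5% CO2. Test compounds in DMSO were then added and fluorescence monitored across 40 h.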

[3] = A CellTox Green Cytotoxicity Assay to monitor cytotoxicity in HepG2 cells - 0 hour (AID 1224882); also: nearly all actives have a fitted effect of over 35% in size
Outline: (§3)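 Nonlytic assay: viable cells exclude the dye, so fluorescence scales with cell death. HepG2 at 600 cells/well, compounds added after 5 h, signal read across 40 h.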

[4] = A CellTox Green Cytotoxicity Assay to monitor cytotoxicity in HepG2 cells - 32 hour (AID 1224883); also: nearly all actives have a fitted effect of over 50% in size; also: potency is read from the fitted curve at half-maximal effect
Outline: as §3

[5] = A CellTox Green Cytotoxicity Assay to monitor cytotoxicity in HEK293 cells - 8 hour (AID 1224884); also: nearly all actives have a fitted effect of over 35% in size
Outline: as §2

[6] = qHTS RealTime-Glo MT Cell Viability Assay in HepG2 cells - 16 hour (AID 1224885); also: nearly all actives have a fitted effect of over 50% in size; also: potency is read from the fitted curve at half-maximal effect
Outline: (§4)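 HepG2 suspension premixed with RealTime-Glo reagents is plated at 600 cells per well and left 5 h at 37 C/5% CO2. Compounds in DMSO then go in, and bioluminescence reflecting viable cell number is recorded over 40 h.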

[7] = qHTS RealTime-Glo MT Cell Viability Assay in HEK293 cells - 24 hour (AID 1224886); also: nearly all actives have a fitted effect of over 50% in size; also: potency is read from the fitted curve at half-maximal effect
Outline: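 Reads taken at 0, 8, 16, 24, 32 and 40 h from the same wells. HEK293 cells (600/well) carried RealTime-Glo reagents from seeding, with compound added after a 5 h settle at 37 C.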

[8] = qHTS RealTime-Glo MT Cell Viability Assay in HEK293 cells - 8 hour (AID 1224887); also: nearly all actives have a fitted effect of over 50% in size; also: potency is read from the fitted curve at half-maximal effect
Outline: as §1

[9] = qHTS RealTime-Glo MT Cell Viability Assay in HepG2 cells - 0 hour (AID 1224889); also: nearly all actives have a fitted effect of over 50% in size; also: potency is read from the fitted curve at half-maximal effect
Outline: as §4

[10] = A CellTox Green Cytotoxicity Assay to monitor cytotoxicity in HEK293 cells - 16 hour (AID 1224888); also: nearly all actives have a fitted effect of over 35% in size; also: potency is read from the fitted curve at half-maximal effect
Outline: as §2

SMILES	Potency [1]	Potency [2]	Potency [3]	Potency [4]	Potency [5]	Potency [6]	Potency [7]	Potency [8]	Potency [9]	Potency [10]
Cc1ccccc1N=C(N)Nc1ccccc1C	inactive	inactive	inactive	inactive	inactive	inactive	inactive	inactive	inactive	–
CCCC(=O)C(=O)O	inactive	inactive	inactive	inactive	inactive	inactive	inactive	inactive	inactive	inactive
COc1cc(C(=O)NCCCCCC(=O)O)cc(OC)c1OC	inactive	inactive	inactive	inactive	inactive	inactive	inactive	inactive	inactive	inactive
C=C(C)C(=O)OCCOCCOC(=O)C(=C)C	inactive	inactive	inactive	inactive	inactive	inactive	inactive	inactive	inactive	inactive
CNC(=O)c1cnn(-c2nc(N)c3ncn([C@@H]4O[C@H](CO)[C@@H](O)[C@H]4O)c3n2)c1	inactive	inactive	inactive	inactive	inactive	inactive	inactive	inactive	inactive	inactive
N#[N+]c1ccc2c(S(=O)(=O)[O-])cccc2c1O	inactive	inactive	inactive	inactive	inactive	inactive	inactive	–	inactive	inactive
C/C=C/C=C/C=O	inactive	inactive	inactive	inactive	inactive	inactive	inactive	inactive	inactive	inactive
CC(C)(O)c1ccc(CNC(=O)c2cccnc2Oc2ccc3nonc3c2)cc1	inactive	inactive	inactive	inactive	inactive	inactive	–	inactive	inactive	inactive
O=C(O)CCC(=O)C(=O)O	inactive	inactive	inactive	inactive	–	inactive	inactive	inactive	inactive	inactive
C=COCC(C)C	inactive	inactive	inactive	inactive	inactive	inactive	–	–	inactive	inactive
CCCCOc1ccc(OCCCN2CCOCC2)cc1	inactive	inactive	inactive	inactive	–	inactive	–	inactive	inactive	inactive
CC(C)(c1ccccc1)c1ccccc1	inactive	51.1 µM (active)	inactive	inactive	–	inactive	inactive	–	inactive	–
CCCCCCC(C)(C)C(=O)O	inactive	inactive	inactive	inactive	–	inactive	inactive	inactive	inactive	–
CC(C)C[C@H](NC(=O)[C@H](CCc1ccccc1)NC(=O)CN1CCOCC1)C(=O)N[C@@H](Cc1ccccc1)C(=O)N[C@@H](CC(C)C)C(=O)[C@@]1(C)CO1	inactive	0.301 µM (active)	inactive	0.0239 µM (active)	–	–	0.0674 µM (active)	inactive	inactive	inactive
CCCCN(CCN(CCCC)C(=O)N1CCOCC1)C(=O)N1CCOCC1	inactive	inactive	inactive	inactive	–	inactive	inactive	inactive	inactive	inactive
O=c1[nH]c2ccc(Cl)cc2o1	inactive	inactive	inactive	inactive	–	inactive	inactive	inactive	inactive	–
CC(C)=CCC/C(C)=C/CC/C(C)=C/C(=O)OCC(=O)[C@@]1(O)CC[C@H]2[C@@H]3CCC4=CC(=O)C=C[C@]4(C)[C@H]3[C@@H](O)C[C@@]21C	inactive	inactive	inactive	inactive	inactive	–	4.25 µM (active)	6.01 µM (active)	inactive	inactive
O=C(/C=C/c1ccc(O)c(O)c1)O[C@@H]1C[C@@](OC(=O)/C=C/c2ccc(O)c(O)c2)(C(=O)O)C[C@@H](O)[C@@H]1O	inactive	inactive	inactive	inactive	–	inactive	inactive	inactive	inactive	inactive
CCOC(=O)c1ccc(OCCN2C[C@H](O)[C@@H](O)[C@H](O)[C@H]2CO)cc1	inactive	inactive	inactive	inactive	–	inactive	inactive	inactive	inactive	inactive
CC(=O)c1cc2ccccc2s1	inactive	inactive	inactive	inactive	–	inactive	–	inactive	inactive	inactive
CC1(C)S[C@@H]2[C@H](NC(=O)C(c3ccccc3)S(=O)(=O)O)C(=O)N2[C@H]1C(=O)O (some centres undefined)	inactive	inactive	inactive	inactive	inactive	inactive	–	inactive	inactive	–
COC(=O)C1=C(C)NC(C)=C(C(=O)O[C@@H]2CCCN(Cc3ccccc3)C2)[C@@H]1c1cccc([N+](=O)[O-])c1	8.49 µM (active)	inactive	inactive	inactive	inactive	–	inactive	inactive	5.35 µM (active)	inactive
NC1[C@H]2CN(c3nc4c(cc3F)c(=O)c(C(=O)O)cn4-c3ccc(F)cc3F)C[C@@H]12 (some centres undefined)	inactive	inactive	inactive	inactive	–	inactive	inactive	inactive	–	–
COc1ccccc1NC(=O)c1cc2ccccc2cc1O	inactive	inactive	inactive	inactive	inactive	–	34.7 µM (active)	34.7 µM (active)	–	inactive
C[C@H]1c2cccc(O)c2C(O)=C2C(=O)[C@]3(O)C(O)=C(C(N)=O)C(=O)[C@@H](N(C)C)[C@@H]3[C@@H](O)[C@@H]21	inactive	inactive	inactive	inactive	–	inactive	inactive	inactive	inactive	inactive
COc1cc(C(=O)NC2CCN(C)CC2)ccc1Nc1ncc2c(n1)N(C1CCCC1)CC(F)(F)C(=O)N2C	inactive	35.7 µM (active)	inactive	25.2 µM (active)	–	40 µM (active)	–	–	–	17.9 µM (active)
